Measurements taken from PubChem BioAssay (NCI).
This is part of a sample that, as a whole, favours compounds with a hit. Of some 79,000 tested, about 15% had one in any assay. Unmarked numbers belong to inactive results. Calls of active or inactive are those of the source. Cut-off read from the data, not from the text of the source: active = growth inhibition above about 70%; inactive = the rest.

Tests used:
[1] = NCI Yeast Anticancer Drug Screen. Data for the rad50 strain (AID 155);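 note: 0% = growth of vehicle-only cultures of the same strain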; conditions: S. cerevisiae rad50 strain growth inhibition; at 50.0 µM; stronger effect = higher value
In short: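 DNA repair mutant yeast, compound exposure, growth read-out; inhibition is taken relative to vehicle.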

[2] = NCI Yeast Anticancer Drug Screen. Data for the mec2-1 strain (AID 157); conditions: S. cerevisiae mec2-1 strain, at 50.0 µM, stronger effect = higher value
In short: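 Yeast mec2-1 mutant treated with compound. Readout: growth inhibition vs vehicle controls.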

[3] = NCI Yeast Anticancer Drug Screen. Data for the sgs1 mgt1 strain (AID 161);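 note: 0% = growth of cultures given vehicle only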; conditions: S. cerevisiae sgs1 mgt1 strain, at 50.0 µM, stronger effect = higher value
In short: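 Test agents were incubated with a DNA-repair-mutant yeast strain. Growth was then read and compared against vehicle-treated controls.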

[4] = NCI Yeast Anticancer Drug Screen. Data for the cln2 rad14 strain (AID 165);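 note: 0% = growth equal to vehicle treated cultures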; conditions: S. cerevisiae cln2 rad14 strain, at 50.0 µM, stronger effect = higher value
In short: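 cln2 rad14 yeast strain; compound exposure; growth inhibition read vs vehicle controls.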

[5] = NCI Yeast Anticancer Drug Screen. Data for the bub3 strain (AID 167); conditions: S. cerevisiae bub3 mutant strain, at 50.0 µM, stronger effect = higher value
In short: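 In this screen, a yeast mutant lacking normal mitotic checkpoint function is challenged with compound. Relative growth versus vehicle gives the inhibition value.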

[6] = NCI Yeast Anticancer Drug Screen. Data for the mlh1 rad18 strain (AID 175); conditions: S. cerevisiae mlh1 rad18 strain growth inhibition; at 50.0 µM; stronger effect = higher value
In short: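 Yeast w/ defined DNA-repair lesions; compound exposure; growth vs vehicle controls → % inhibition.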

| SMILES | growth inhibition [1] | growth inhibition [2] | growth inhibition [3] | growth inhibition [4] | growth inhibition [5] | growth inhibition [6] |
| --- | --- | --- | --- | --- | --- | --- |
| O=C(CN1C(=O)C2CCCCC2C1=O)N1CC1 (configuration not stated) | -7.8% | 0.1% | -11.7% | 5.85% | -6.6% | -9.3% |
| CCCCS(=O)(=O)Cl | 34.5% | 13.2% | 9.8% | -12.5% | 29.8% | 25.9% |
| O=NNc1cncc(Cl)n1 | -11.2% | -3.5% | -5.35% | -17.9% | -0.4% | -6.05% |
| CNC(=O)O/N=C(\CN=[N+]=[N-])C(C)(C)C | 4.6% | 3.55% | -1.4% | 0% | -19.6% | -20.5% |
| C[C@]12CC[C@@H]3C4=CC(=O)CC[C@@H]4CC[C@H]3[C@@H]1CC[C@@H]2O | -4.3% | -12.1% | 5.2% | -8.45% | 4.8% | -2.75% |
| N#CC1=C(C#N)C(=O)C(Cl)=C(Cl)C1=O | 14.9% | 24.9% | 16.9% | 8.7% | 16.6% | 29.2% |
| CC(C)C1NC(C(C)C)N2C(C(C)C)N12 (configuration not stated) | -0.05% | -17.2% | -14.3% | -24.5% | -2.25% | -1.5% |
| O=[N+]([O-])c1ccc(-n2nc3ccc4c(no[n+]4[O-])c3n2)cc1 | -21.6% | 23.5% | 20.1% | 16.6% | -15.6% | -25.6% |
| CC[N+](CC)(CC)CC.N#CC(C#N)=C([SH2+])[SH2+].N#CC(C#N)=C([SH2+])[SH2+].[Co+2] | 95.3% (active) | 95.8% (active) | 56% | 94.5% (active) | 98.9% (active) | 98.7% (active) |
| O=P(N1CCNCC1)(N1CCNCC1)N1CCNCC1 | -20.1% | -11.8% | -1.35% | -42.5% | 5.45% | -20.2% |
| O=C1CCC(=O)N1c1ccc([As](=O)(O)O)cc1 | -2.55% | -9.15% | 13.2% | -28.1% | 0.6% | -16.9% |
| COc1cc(C2c3cc4c(cc3[C@@H](OC)[C@H]3COC(=O)C23)OCO4)cc(OC)c1O (some centres not stated) | 89.5% (active) | 90% (active) | 86.4% (active) | 85.1% (active) | 89.3% (active) | 88.7% (active) |
| CC(C)CCC1C(=O)N(C)C(=O)N(C)C1=O | -9% | -6.55% | 3.15% | -0.5% | 0.55% | 2.05% |
| ClC12OOC(c3ccccc3)(O1)C(c1ccccc1)c1ccccc12 (configuration not stated) | 14.2% | 24.1% | 34.9% | 51.9% | 10.8% | 44.5% |
| CC1(C)N=C(N)N=C(N)N1c1cccc(CCCCc2ccc(S(=O)(=O)F)c(Cl)c2)c1 | 99.5% (active) | 99.7% (active) | 99.5% (active) | 99.4% (active) | 99.3% (active) | 99.7% (active) |
| CC1=CC(=O)CCC12CCOC2=O (configuration not stated) | -54.1% | -20.1% | -21.3% | -40.6% | -13.2% | -7.55% |
| CC(=N\[O-])/C(C)=N/[O-].CC(=N\[O-])/C(C)=N/[O-].[Cu+2] | 42.8% | 22.9% | 15% | -18.9% | 33.5% | 29.2% |
| CC(C)COP(=O)(Cc1ccccc1)OCC(C)C | 8.85% | 5.65% | -0.5% | 11.8% | 5% | -6.2% |
| CCCCCCC(Cn1ccnc1)c1ccc(Br)cc1 (configuration not stated) | 98.2% (active) | 98.8% (active) | 95.8% (active) | 98.3% (active) | 99.5% (active) | 91.7% (active) |
| CC(C)C(O)(C(=O)OCC1=CCN2CCC(O)C12)C(C)O (configuration not stated) | 2.55% | 0.1% | 25.1% | 9.55% | 12.6% | 8.5% |
| C[N+]1(C)C2CC(O)CC1C1OC12 (configuration not stated) | -4.35% | 5.15% | 1.45% | 2.85% | -3.75% | 4.45% |

| SMILES | growth inhibition [1] | growth inhibition [2] | growth inhibition [3] | growth inhibition [4] | growth inhibition [5] | growth inhibition [6] |
| --- | --- | --- | --- | --- | --- | --- |
| N#CCC(=O)c1ccccc1 | 3.3% | 29.9% | -0.25% | -20.7% | -10.9% | 1.4% |
| C/C=C/CC1(CC)C(=O)NC(=S)NC1=O | 3.8% | 7% | 7.15% | 9% | 2.35% | 13.6% |
| OC(c1ccccc1)C(Cl)(Cl)Cl (configuration not stated) | 17.1% | -10.8% | 13.7% | -42.1% | -14.1% | 3.55% |
| NC(Cc1ccc(O)c(O)c1)c1ccccc1 (configuration not stated) | -12.1% | 4.2% | -2.55% | -25.8% | -7.75% | -22.6% |
| Cc1ccc2[nH]c(=S)n(-c3cccc(C(F)(F)F)c3)c(=O)c2c1 | 17.8% | 6.35% | 21.4% | 20.7% | 22.6% | 16.5% |
| C[N+](C)([O-])CCNC(=O)c1cc(N(CCCl)CCCl)c([N+](=O)[O-])cc1[N+](=O)[O-] | -7.55% | -35% | -3.9% | -63.5% | -4.95% | -11.8% |
| COc1cc(C2c3cc4c(cc3OC(C)(O)C2C(C)=O)OCO4)cc(OC)c1OC (configuration not stated) | -10.2% | -0.15% | 3.9% | -18.6% | -1.1% | -7.45% |
| COC(=O)CCP(CCC(=O)OC)c1ccccc1 | -3.9% | -11% | -7.15% | -10.7% | -4.85% | 1.1% |
| CCOP(=S)(OCC)Oc1ccc2c(c1)OC(=O)C1(Cl)C2(C)C2(Cl)C(=O)Oc3cc(OP(=S)(OCC)OCC)ccc3C12C (configuration not stated) | 10.2% | 4.75% | 3.45% | 15.1% | 2.05% | 1.45% |
| N.N.N.N.N.NC(=O)[O-].[Co+3].[I-] | -14.1% | 3.9% | -13.1% | 25.7% | -7.75% | -15.7% |
| Cn1c(O)c(C=N)c(=O)[nH]c1=O | -4% | 3.35% | -1.65% | -15.7% | -8% | -8.3% |
| CCN1CCOC(CC)(c2cc(Cl)cc(Cl)c2Cl)C1 (configuration not stated) | 6.35% | 20.4% | 8.4% | 13.2% | 4.3% | 20.4% |
| CC(C)=C=CP(=O)(O)c1ccccc1 | -25.1% | -24.1% | -15.7% | 31.9% | -14.3% | 4.45% |
| COc1cc(C(O)CN)cc(OC)c1OC (configuration not stated) | -12.9% | 2.2% | -6.55% | -7.35% | -3.35% | -6.8% |
| CC/C=C/C1(C)C(=O)NC(=S)NC1=O | 5.15% | 3.1% | -7.3% | 1.7% | 11.4% | -2.95% |
| CC(O)CN(CCN(CC(C)O)CC(C)O)CC(C)O.[Cl-].[Zn+2] (configuration not stated) | 14.9% | 9.25% | 17.4% | 10.7% | 8.8% | 6.1% |
| CC(=O)[O-].CC(=O)[O-].O=C(N/N=C/c1cc(Cl)cc(Cl)c1O)c1ccncc1.[Cu+2] | 2.55% | 2.75% | 10.7% | 51.1% | -4.05% | 9.85% |
| Cc1ccc(S(=O)(=O)OC2CC3c4ccccc4C2c2cccc[n+]23)cc1 (configuration not stated) | 68% | 7.5% | 36.4% | -18.4% | 8.8% | 12.1% |
| O=C(CF)Nc1ccc([N+](=O)[O-])cc1 | -12.4% | -7.25% | -6.25% | -15.7% | 0.2% | 9.1% |
| CC(C)CCCC(C)CCC1C(=O)NC(=S)NC1=O (configuration not stated) | 8.45% | 10.2% | -4.4% | 1.75% | -3.05% | 32.1% |
| CC/C=C/C1(C(C)C)C(=O)NC(=O)NC1=O (tested in a mixture with another compound) | 14.9% | 0.35% | 5.15% | -27.4% | 0.3% | 13.7% |
